# From PubChem BioAssay
# Activity calls are given as the source filed them. Unless noted, the rule behind the calls is not given here.
# Columns and labels:
# [1] = system: Wnt5a (protein binding on small-molecule microarray); test: Wnt5a binders on small-molecule microarray, primary screen, biophysical, 635/667 nm fluorescence (AID 1142); details: 635 nm fluorescence, higher = more signal;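 note: fluorescence read at 667 nm with signal to noise per printed feature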
# [2] = cell viability in Huh7 cells, primary screen, cytotoxicity control for HCV replication inhibitor project, CellTiter-Glo luminescence, basal, 48 h (AID 1143); details: Huh7 HCV replicon, higher = more signal, called active from +8 up or from −8 down;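 note: Huh7 hepatoma cells carrying a hepatitis C replication reporter with no stimulus; test concentration not given here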
# [3] = P. aeruginosa biofilm formation inhibitors, primary screen, PAO1 strain, BacTiter-Glo luminescence, LB-PBS (AID 1144); details: 12 h, higher = more signal
# [4] = CREB reporter modulators without forskolin, primary screen, cell-based, PC12, CRE-LacZ reporter, unstimulated (AID 1145); details: no forskolin, luminescence, 4.5 h, higher = more signal, called active from +8 up or from −8 down
# [5] = CREB reporter modulators under forskolin, primary screen, cell-based, PC12, CRE-LacZ reporter, forskolin-stimulated (AID 1146); details: luminescence, 4.5 h, higher = more signal, called active from +8 up or from −8 down;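 note: PC12 cells with 6xCRE LacZ reporter stimulated by forskolin 10 µM; beta-galactosidase reporter signal reflecting CREB driven transcription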
# [6] = molecular target: Streptavidin (Streptomyces avidinii) (UniProt P22629); test: streptavidin binders on small-molecule microarray, primary screen, artefact control for SMM compound annotation, biophysical, 635/667 nm fluorescence (AID 1147); details: streptavidin binding, higher = more signal;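 note: signal reflects streptavidin binding to arrayed compounds as a control protein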
# [7] = small-molecule binders of probe aInhba, primary screen, biochemical, small-molecule microarray, 635/667 nm fluorescence (AID 1148); details: higher = more signal;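 note: score merges 667nm spot fluorescence with signal-to-noise for antibody binding to printed compounds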
# Torsin-1A (Homo sapiens) [8] = molecular target: Torsin-1A (Homo sapiens) (UniProt O14656); test: torsin A binders from cell lysate, primary screen, small-molecule microarray, wild-type, 635/667 nm (AID 1149); details: COS7 hTOR1A-WT lysate, 635 nm fluorescence, higher = more signal
# Torsin-1A (Homo sapiens) [9] = molecular target: Torsin-1A (Homo sapiens) (UniProt O14656); test: small-molecule binders of mutant TOR1A in lysate, primary screen, cell lysate, small-molecule microarray, COS7 lysate, 635/667 nm fluorescence (AID 1150); details: COS7 hTOR1A mutant lysate, 635 nm fluorescence, higher = more signal;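 note: score pools 667 nm emission and signal to noise measuring lysate protein binding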
# [10] = system: Sonic hedgehog protein (Shh); test: small-molecule binders of Shh protein, primary screen, biochemical, small-molecule microarray, 635/667 nm fluorescence (AID 1151); details: small-molecule microarray binding, 635 nm fluorescence; higher = more signal;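 note: Shh protein binding to compounds spotted on small-molecule microarray slides; score combines spot fluorescence intensity with signal-to-noise across triplicate slides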
# [11] = E. coli DRC41 culture turbidity changes, primary screen, E. coli filamentation inducer project, strain DRC41, OD650, 48 h (AID 1152);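 note: E. coli MC1000 strain DRC41 lacking acrAB efflux pump and sulA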; details: E. coli DRC41 (acrAB sulA), higher = more signal, called active from +8 up or from −8 down
# [12] = small-molecule binders of probe aLefty1, primary screen, biochemical, small-molecule microarray, 635/667 nm fluorescence (AID 1153); details: higher = more signal;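 note: score merges spot fluorescence with signal-to-noise ratio from the scanned slide images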
# [13] = PSAC antagonists in infected red cells, primary screen, cell-based, P. falciparum Indochina, OD700, 1 h (AID 1154); details: P. falciparum Indochina infected RBC osmotic lysis, higher = more signal, called active from +8 up or from −8 down
# [14] = PSAC antagonists in infected red cells, primary screen, cell-based, P. falciparum Indochina, OD700, 2 h (AID 1155);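 note: lysis reports solute entry through the parasite surface anion channel PSAC; channel blockers reduce lysis of infected cells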; details: P. falciparum Indochina infected erythrocytes, osmotic lysis OD700; higher = more signal, called active from +8 up or from −8 down
# [15] = osmotic lysis modulators in infected erythrocytes, primary screen, PSAC antagonist project, cell-based, P. falciparum Indochina, OD700, 3 h (AID 1156); details: higher = more signal, called active from +8 up or from −8 down
# [16] = PSAC antagonists in infected red cells, primary screen, cell-based, P. falciparum Indochina, OD700, 18 h (AID 1157); details: P. falciparum Indochina infected erythrocytes, osmotic lysis OD700, 18 h; higher = more signal, called active from +8 up or from −8 down
# [17] = modulators of S6 phosphorylation in cells, primary screen, cell-based, A549, cytoblot, luminescence, serum-stimulated (AID 1158); details: A549 phospho-S6 cytoblot, 5 h, higher = more signal;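 note: serum-stimulated A549 lung adenocarcinoma cells; signal is phosphorylated S6 detected by cytoblot immunostaining with HRP secondary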
# [18] = molecular target: NADPH oxidase 2 (Homo sapiens) (UniProt P04839); test: NOX2-dependent H2O2 signal modulators, primary screen, NOX inhibitor project, cell-based, HEK293-NOX2, PMA-stimulated, Amplex Red fluorescence (AID 1159); details: 45 min, higher = more signal, called active from +8 up or from −8 down; note: test concentration not given here
# [19] = molecular target: NADPH oxidase 4 (Homo sapiens) (UniProt Q9NPH5); test: NOX4-dependent H2O2 signal modulators, primary screen, NOX inhibitor project, cell-based, HEK293-NOX4, tetracycline-induced, Amplex Red fluorescence (AID 1160); details: 45 min, higher = more signal, called active from +8 up or from −8 down
# [20] = molecular target: NADPH oxidase 5 (Homo sapiens) (UniProt Q96PH1); test: NOX5-dependent H2O2 signal modulators, primary screen, NOX inhibitor project, cell-based, HEK293-NOX5, Amplex Red fluorescence (AID 1161); details: HEK293-NOX5, ionomycin, 45 min, higher = more signal
# Sequence of NADPH oxidase 5 (Homo sapiens) (Q96PH1 whole entry, looked up): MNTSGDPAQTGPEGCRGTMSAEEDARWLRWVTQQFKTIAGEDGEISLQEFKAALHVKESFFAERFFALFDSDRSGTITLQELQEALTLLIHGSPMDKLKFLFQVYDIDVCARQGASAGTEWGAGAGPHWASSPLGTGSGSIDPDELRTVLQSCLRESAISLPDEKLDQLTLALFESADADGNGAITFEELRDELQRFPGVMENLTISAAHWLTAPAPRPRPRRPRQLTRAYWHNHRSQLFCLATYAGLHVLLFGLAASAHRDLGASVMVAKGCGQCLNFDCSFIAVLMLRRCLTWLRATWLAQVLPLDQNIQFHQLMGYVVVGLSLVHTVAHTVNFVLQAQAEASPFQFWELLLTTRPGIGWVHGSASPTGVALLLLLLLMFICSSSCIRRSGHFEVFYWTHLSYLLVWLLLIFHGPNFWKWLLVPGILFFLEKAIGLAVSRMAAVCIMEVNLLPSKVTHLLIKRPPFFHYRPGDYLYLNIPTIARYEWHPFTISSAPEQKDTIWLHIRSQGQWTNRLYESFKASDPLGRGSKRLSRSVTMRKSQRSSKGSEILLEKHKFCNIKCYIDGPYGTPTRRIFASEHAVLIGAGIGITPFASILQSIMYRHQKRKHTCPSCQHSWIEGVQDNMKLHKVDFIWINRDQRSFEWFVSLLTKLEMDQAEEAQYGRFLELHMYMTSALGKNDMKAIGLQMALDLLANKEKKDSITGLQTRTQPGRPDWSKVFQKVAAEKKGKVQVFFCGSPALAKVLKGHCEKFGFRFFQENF
# Sequence of NADPH oxidase 4 (Homo sapiens) (Q9NPH5 whole entry, looked up): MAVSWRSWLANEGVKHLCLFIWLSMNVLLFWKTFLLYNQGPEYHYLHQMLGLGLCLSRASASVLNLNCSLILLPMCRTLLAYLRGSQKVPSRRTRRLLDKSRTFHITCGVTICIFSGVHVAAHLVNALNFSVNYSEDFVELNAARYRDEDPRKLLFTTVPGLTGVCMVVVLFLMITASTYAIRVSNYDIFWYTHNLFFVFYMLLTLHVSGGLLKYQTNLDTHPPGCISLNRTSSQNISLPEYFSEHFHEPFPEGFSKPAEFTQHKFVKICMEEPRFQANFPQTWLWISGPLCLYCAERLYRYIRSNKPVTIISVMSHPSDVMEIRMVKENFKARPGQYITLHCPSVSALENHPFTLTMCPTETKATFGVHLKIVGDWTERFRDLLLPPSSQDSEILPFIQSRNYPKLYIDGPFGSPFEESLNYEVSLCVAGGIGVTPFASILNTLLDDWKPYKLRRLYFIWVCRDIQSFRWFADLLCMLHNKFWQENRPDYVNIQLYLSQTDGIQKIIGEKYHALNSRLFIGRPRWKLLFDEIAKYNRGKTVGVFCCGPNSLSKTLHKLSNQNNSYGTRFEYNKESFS
# Sequence of Streptavidin (Streptomyces avidinii) (P22629 whole entry, looked up): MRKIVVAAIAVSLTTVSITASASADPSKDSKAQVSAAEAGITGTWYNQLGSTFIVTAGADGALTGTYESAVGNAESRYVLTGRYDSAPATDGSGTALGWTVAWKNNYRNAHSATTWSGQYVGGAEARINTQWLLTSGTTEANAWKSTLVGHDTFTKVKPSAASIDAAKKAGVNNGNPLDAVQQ
# Sequence of Torsin-1A (Homo sapiens) (O14656 whole entry, looked up): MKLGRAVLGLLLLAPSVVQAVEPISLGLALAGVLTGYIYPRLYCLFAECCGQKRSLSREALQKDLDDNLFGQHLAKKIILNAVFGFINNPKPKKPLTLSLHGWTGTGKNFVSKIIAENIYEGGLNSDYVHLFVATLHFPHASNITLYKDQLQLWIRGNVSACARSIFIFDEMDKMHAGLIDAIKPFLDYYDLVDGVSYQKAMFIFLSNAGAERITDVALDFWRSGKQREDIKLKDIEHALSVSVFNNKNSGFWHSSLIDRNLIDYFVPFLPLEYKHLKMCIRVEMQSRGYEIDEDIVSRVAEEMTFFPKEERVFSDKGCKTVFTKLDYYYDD
# Sequence of NADPH oxidase 2 (Homo sapiens) (P04839 whole entry, looked up): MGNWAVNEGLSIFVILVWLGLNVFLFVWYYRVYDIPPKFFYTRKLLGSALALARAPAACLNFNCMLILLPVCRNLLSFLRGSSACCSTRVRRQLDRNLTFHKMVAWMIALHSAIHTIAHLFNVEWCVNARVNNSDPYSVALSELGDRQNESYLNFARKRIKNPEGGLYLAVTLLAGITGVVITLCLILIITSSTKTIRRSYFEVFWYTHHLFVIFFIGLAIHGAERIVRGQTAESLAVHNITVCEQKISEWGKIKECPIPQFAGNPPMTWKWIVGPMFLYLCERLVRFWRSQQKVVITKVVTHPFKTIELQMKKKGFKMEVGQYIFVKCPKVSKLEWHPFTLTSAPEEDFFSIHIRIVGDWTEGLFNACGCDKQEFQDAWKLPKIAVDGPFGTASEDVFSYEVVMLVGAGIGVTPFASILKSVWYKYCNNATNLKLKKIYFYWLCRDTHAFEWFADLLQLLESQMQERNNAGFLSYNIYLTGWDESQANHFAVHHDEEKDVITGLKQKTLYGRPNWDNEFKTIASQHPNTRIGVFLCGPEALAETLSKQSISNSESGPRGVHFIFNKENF
SMILES,composite z-score [1],z-score [2],z-score [3],z-score [4],z-score [5],composite z-score [6],composite z-score [7],composite z-score (Torsin-1A (Homo sapiens) [8]),composite z-score (Torsin-1A (Homo sapiens) [9]),composite z-score [10],z-score [11],composite z-score [12],z-score [13],z-score [14],z-score [15],z-score [16],z-score [17],z-score [18],z-score [19],z-score [20]
CCN1C(=O)[C@H]2[C@H]3[C@H](O)[C@H](O)CC(=O)[C@H]3CC[C@H]2C1=O,0.113,0.89 (inactive),-0.212 (inactive),-0.293 (inactive),-0.733 (inactive),-0.0154,-0.225,1.06,0.386,0.593,0.115 (inactive),-0.0603,-0.0957 (inactive),0.143 (inactive),-0.669 (inactive),0.0097 (inactive),-0.276,-0.676 (inactive),0.471 (inactive),-0.156
COC(=O)[C@H]1O[C@@H](c2c(OC)c(OC)c(C)c(OC)c2OC)[C@H](C)[C@@H](O)[C@H]1C,0.2,0.299 (inactive),-0.895 (inactive),0.564 (inactive),1.12 (inactive),0.353,0.141,0.859,0.295,0.434,0.855 (inactive),-0.0505,0.516 (inactive),0.183 (inactive),0.92 (inactive),0.587 (inactive),0.817,0.933 (inactive),0.792 (inactive),0.194
CCCNC(=O)OC[C@H]1O[C@H](CCON=Cc2ccc(C(=O)N3[C@H](c4ccc(C)cc4)[C@@H](C)CC[C@H]3C(=O)OC)cc2)C=C[C@@H]1Oc1ccc(OC)cc1,0.157,-1.73 (inactive),0.0699 (inactive),2.55 (inactive),1.16 (inactive),0.0335,-0.105,0.436,0.853,0.396,0.33 (inactive),-0.16,1.21 (inactive),0.674 (inactive),0.0952 (inactive),0.612 (inactive),-0.619,0.725 (inactive),0.611 (inactive),0.393
CCOC(=O)NN=C1C[C@@H](O)[C@@H](O)[C@@H]2[C@@H]3C(=O)N([C@@H](C)c4ccccc4)C(=O)[C@@H]3CC[C@H]12,0.0373,-0.339 (inactive),0.627 (inactive),-0.115 (inactive),-0.174 (inactive),-0.0822,-0.0131,0.834,0.522,0.127,0.0575 (inactive),0.119,0.65 (inactive),0.452 (inactive),-0.011 (inactive),0.378 (inactive),-0.34,1.35 (inactive),0.67 (inactive),-0.657
COC(=O)[C@@H]1CC[C@H](C)[C@@H](c2ccc(C)cc2)N1C(=O)c1ccc(C=NO[C@@H]2O[C@H](COC(C)=O)[C@@H](OC(C)=O)[C@H](OC(C)=O)[C@H]2OC(C)=O)cc1,-0.0196,-3.41 (inactive),-0.553 (inactive),2.22 (inactive),-0.138 (inactive),0.253,-0.0986,0.203,0.121,0.891,-0.492 (inactive),0.0391,-0.013 (inactive),-0.647 (inactive),0.819 (inactive),-1.79 (inactive),1.02,-0.454 (inactive),-0.674 (inactive),-2.1
C[C@@H](ON=C1[C@H]2CCn3c(=O)n(-c4ccccc4)c(=O)n3[C@H]2[C@H](O)[C@@H]2O[C@H]12)c1cn([C@@H]2COC[C@H]2O)nn1,0.134,0.981 (inactive),0.58 (inactive),0.085 (inactive),0.258 (inactive),0.189,0.0028,0.436,0.63,0.438,-0.212 (inactive),-0.255,0.595 (inactive),0.277 (inactive),0.0251 (inactive),0.122 (inactive),-0.574,-0.183 (inactive),-0.242 (inactive),-0.461
CC(C)(C)N1C(=O)[C@H]2[C@H]3[C@H](O)C=CC(=O)[C@@H]3CC[C@H]2C1=O,0.307,0.536 (inactive),0.0768 (inactive),1.06 (inactive),-0.0003 (inactive),0.4,-0.128,0.281,0.252,0.521,-0.0926 (inactive),-0.286,-0.007 (inactive),-0.566 (inactive),-0.562 (inactive),-0.43 (inactive),0.0787,0.497 (inactive),-1.67 (inactive),-0.47
CC(CCN1CCCc2nc(C)c(C)cc21)=NOC(C)CN1CCCCc2nc(C)c(C)cc21 (stereo not given),0.277,-0.466 (inactive),-0.624 (inactive),-0.31 (inactive),0.527 (inactive),0.666,0.0074,-0.109,0.631,1.05,-0.702 (inactive),0.123,2.12 (inactive),0.193 (inactive),0.564 (inactive),0.415 (inactive),-0.775,-0.397 (inactive),-1.71 (inactive),-0.496
